Assay outcomes: PubChem, National Center for Advancing Translational Sciences (NCATS)
Hits are enriched below; roughly 19% of the tested compounds scored in any of these assays.
TDP1 inh: qHTS Assay for Inhibitors of Tyrosyl-DNA Phosphodiesterase (TDP1). Tyrosyl-DNA phosphodiesterase 1 (Homo sapiens), Q9NUW8. recombinant TDP1, AlphaScreen DNA substrate cleavage. Potency, µM (doses to about 130 µM), for inactives: at the highest dose activity change, negative = inhibition, actives largely listed as inhibitors. 0.28% of 350,000 active. AID 485290, 2010; also: potency is read from the fitted curve at half-maximal effect; nearly all actives have a fitted effect of over 40% in size
Target sequence (Q9NUW8 whole entry, looked up): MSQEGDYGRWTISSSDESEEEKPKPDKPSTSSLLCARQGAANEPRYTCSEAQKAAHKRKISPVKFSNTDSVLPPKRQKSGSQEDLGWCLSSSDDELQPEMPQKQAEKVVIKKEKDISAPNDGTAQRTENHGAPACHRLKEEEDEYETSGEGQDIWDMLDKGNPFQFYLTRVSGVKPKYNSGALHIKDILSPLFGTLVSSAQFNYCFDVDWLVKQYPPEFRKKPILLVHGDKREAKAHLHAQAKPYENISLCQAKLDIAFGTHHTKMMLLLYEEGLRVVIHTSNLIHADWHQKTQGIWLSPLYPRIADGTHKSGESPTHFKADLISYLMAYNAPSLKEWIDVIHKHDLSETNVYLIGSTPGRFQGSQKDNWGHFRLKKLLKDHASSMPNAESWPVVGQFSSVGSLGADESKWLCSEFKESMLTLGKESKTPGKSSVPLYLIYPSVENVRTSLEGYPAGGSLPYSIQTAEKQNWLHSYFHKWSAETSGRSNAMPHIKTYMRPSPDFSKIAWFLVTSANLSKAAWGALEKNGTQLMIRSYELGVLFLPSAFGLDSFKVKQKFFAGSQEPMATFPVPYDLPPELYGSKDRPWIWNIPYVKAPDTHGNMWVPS
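Here, a 5' biotin and 3' phosphotyrosine-FITC DNA oligonucleotide reports Tdp1 activity: intact substrate bridges AlphaScreen beads, while cleavage leaves a 3' phosphate and drops signal. All incubations at room temperature.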
Giardia kill: Small Molecules that selectively kill Giardia lamblia: qHTS. Giardia lamblia trophozoite viability. activity change, % at 7.66 µM, hits read low. 0.15% of 340,000 active; in the data active = activity change below about -80%; inconclusive = between about -30% and that limit;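 also: parasites exposed to compound for two days anaerobically before the ATP read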
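Anaerobic 48 hrs incubation at 37 deg C of 100 trophozoites/well with test compounds; ATPLite 1-Step luminescence, 15-30 min RT, reports cellular ATP as viability.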
TDP1 cell noCPT: qHTS for Inhibitors of human tyrosyl-DNA phosphodiesterase 1 (TDP1): qHTS in cells in absence of CPT. DT40 Tdp1-/- hTDP1 cells, no CPT, ATP luminescence, 48 h. Potency, µM (titrated, usually from 46.2 µM), without a hit: at the top dose activity change, negative = growth inhibition, actives largely listed as inhibitors. 15% of 420,000 active. AID 686978, 2013; also: potency is read from the fitted curve at half-maximal effect; nearly all actives have a fitted effect of over 55% in size
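Growth kinetics read by CellTiter-Glo luminescence after ≥48 hr at 37 °C. Cells: DT40 Tdp1-/- stably carrying human TDP1, 400 per well, compound exposure in the absence of CPT (DMSO vehicle).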
IL-1B inflam inh: qHTS for Inhibitors of Inflammasome Signaling: IL-1-beta AlphaLISA Primary Screen; 4.7% of 360,000 active; activity change, % at 57.5 µM; AID 743279, 2014; THP-1 LPS/ATP IL-1B secretion, AlphaLISA, 16 h; active compounds read low; in the data active = activity change below about -50%; inconclusive = mostly about -30% to -49%
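Secreted IL-1B measured by AlphaLISA bead assay after 16 h compound exposure of THP-1 cells; compounds (final up to 57.5 uM) added 1 h before LPS (250 ng/mL) and ATP (1.25 mM) stimulation; lower signal means less secretion.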
ELG1 DNA repair: qHTS screen for small molecules that inhibit ELG1-dependent DNA repair in human embryonic kidney (HEK293T) cells expressing luciferase-tagged ELG1 | HEK293T ELG1-luciferase reporter, luminescence, 16 h; DNA damage induced by 5-fluorouridine | 2.3% of 330,000 active | Potency, µM (doses to about 46.1 µM), for inactives: at the top dose activity change, negative = inhibition, usual class: inhibitors; also: potency is read from the fitted curve at half-maximal effect; nearly all actives have a fitted effect of over 55% in size
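5-Fluorouridine DNA damage + compound/DMSO, 2,000 cells/well, 16 h, 37 °C/5% CO2. ONE-Glo, 30 min RT, luminescence. Readout = decrease in reporter signal.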
TDP1 cell CPT: qHTS for Inhibitors of human tyrosyl-DNA phosphodiesterase 1 (TDP1): qHTS in cells in presence of CPT; Potency, µM (series often up to 46.2 µM), for inactives: top-dose activity change, negative = growth inhibition, usual class: inhibitors; chicken DT40 Tdp1-/-;hTDP1 cells + 20 nM CPT, ATP luminescence, 48 h; AID 686979, 2013; 12% of 420,000 active; also: potency is read from the fitted curve at half-maximal effect; nearly all actives have a fitted effect of over 55% in size
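Cell growth measured by CellTiter-Glo luminescence after a minimum 48 h, 37 C compound exposure with 20 nM CPT in Tdp1-knockout DT40 cells stably expressing hTDP1, seeded 400/well; qHTS titration format.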
Numbers without * were called inactive; u = inconclusive; x = not tested or not shown. Unless noted, calls follow the shape of the dose curve; as a rule, active = well fitted curve in the direction sought with a large enough effect; inconclusive = small, poorly fitted or top-dose-only effect, or another doubt; inactive = no such curve, though single readings can be large; an effect the other way counts as inactive or inconclusive. % is scaled to controls: 0 for no effect and ±100 for the full control effect.

SMILES | TDP1 inh | Giardia kill | TDP1 cell noCPT | IL-1B inflam inh | ELG1 DNA repair | TDP1 cell CPT
COc1ccc(OCC(=O)NC2CC(=O)N(c3cccc(OC)c3)C2)cc1 (stereo not given) | 0% | x | -6% | x | x | -1%
Cc1ccn2c(NCc3ccco3)c(-c3ccccc3)nc2c1 | -3% | -2 | 11µM* | x | x | u
CCOP(=O)(OCC)C(NC(C)=O)C(=O)c1ccccc1 (stereo not given) | 5% | u | 3.7µM* | -22 | 10% | -5%
Cc1ccc(SCC(=O)Nc2ccc(O)c(-c3nc4cc(C)ccc4o3)c2)cc1 | 1% | x | 21µM* | x | x | u
O=C(COc1ccccc1)NC(=S)Nc1cccc2cc(O)ccc12 | 4% | 30 | 15% | -8 | 4% | 17%
COc1ccc(OC)c(NC(=O)C2CCN(Cc3cnn(-c4ccccc4)c3-n3cccc3)CC2)c1 | 8% | -15 | u | -6 | 23µM* | 16µM*
Cc1ccc(-n2[nH]c(C)c(CCC#N)c2=O)cc1 | 4% | -2 | -12% | -1 | -6% | -26%
CCOc1cccc(-c2nn3c(-c4cc(C)[nH]n4)nnc3s2)c1 | 5% | 3 | u | -77* | u | u
N/C(CCS(=O)(=O)c1ccc(Cl)cc1)=N\OC(=O)c1ccc(Cl)cc1 | x | 10 | 21µM* | u | -1% | u
Cc1cc(NC(=O)CCC(=O)N(Cc2ccco2)C2(C(=O)NC3CCCCC3)CCCCC2)no1 | x | 9 | u | -23 | 6% | u
CC(=O)NCC1COc2ccccc2O1 (stereo not given) | x | -16 | -7% | 1 | 0% | 5%
OCc1nc2ccccc2n1CC(O)Cn1ccc2ccccc21 (stereo not given) | 9% | 13 | 13µM* | -5 | -28% | 16µM*
COC(=O)c1ccc(CSc2nc3c([nH]c4ccccc43)c(=O)n2-c2ccc(Cl)cc2)o1 | 1% | x | u | x | x | u
O=C(O)CC1CC(O)CCC1=O (stereo not given) | x | x | -6% | 7 | x | -22%
O=C(Nc1ccc(CN2CCCCC2)cc1)c1sc2ccccc2c1Cl | 2% | 8 | 16µM* | -57* | u | 13µM*
Cc1ccc(Cl)cc1N1CCN(C(=O)c2ccc3c(c2)N(Cc2ccccc2F)C(=O)c2ccccc2S3=O)CC1 (stereo not given) | 1% | x | u | x | x | u
Cc1cc(C)nc(NS(=O)(=O)c2ccc(NC(=O)c3cc(=O)c4ccccc4o3)cc2)n1 | 7% | 7 | 20% | 31 | 9% | 2%
CC(C)NC(=O)CN1CCC(c2ccccc2)C(O)C1 (stereo not given) | 3% | 2 | 21% | 11 | -1% | -3%
CCOC(=O)CSc1nc2cc(OC)c(OC)cc2cc1C#N | 0% | 17 | 18µM* | x | x | u
CN1CCN(C2=C(NS(=O)(=O)c3ccccc3)C(=O)c3ccccc3C2=O)CC1 | 5% | -1 | u | 5 | -26% | 23µM*
Cc1ccc(/C(N)=N/OC(=O)N2CCOCC2)cc1 | 0% | 8 | u | -17 | -12% | 18µM*
CN(c1cc(Cl)c2c(c1)OCO2)c1cc2c(c3c1ccn3C)C1CCC2C1 (stereo not given) | x | x | 21µM* | 52 | x | u
CCN(C(=O)CSc1nc2ncccc2[nH]1)c1ccc(C(C)C)cc1 | 3% | x | -21% | x | x | -14%
CC(C)Oc1ccc(C(=O)Nc2nc3ccccc3[nH]2)cc1 | 1% | u | 9.2µM* | -4 | u | 18µM*
CCCc1cc(=O)oc2c(C)c(OCC(=O)c3ccc(N4CCCC4)cc3)ccc12 | 1% | -2 | 18µM* | 6 | 6% | u
SMILES | TDP1 inh | Giardia kill | TDP1 cell noCPT | IL-1B inflam inh | ELG1 DNA repair | TDP1 cell CPT
C[C@@H](C(=O)NCCc1c[nH]c2ccccc12)[C@H]1C[C@]1(C)[C@H](NC(=O)OCc1ccccc1)c1ccccc1 | 8% | 10 | 16µM* | -23 | 18µM* | 6.5µM*
COC(=O)c1cc(NC(=O)CN(c2ccccc2)S(=O)(=O)N(C)C)ccc1Cl | -3% | x | 23µM* | x | x | u
COc1cc(/C=C/c2nc3ccccc3c(=O)[nH]2)ccc1O | x | x | 16µM* | u | x | u
COc1ccc(CNC(=O)C2CCN(S(=O)(=O)N3CCCC3)CC2)c(OC)c1 | 6% | -8 | -5% | -9 | 8% | -23%
COc1ccc(NC(=O)CC2C(=O)N(c3ccc(C)cc3)C(=O)N2Cc2ccc(C)cc2)cc1 (stereo not given) | 4% | x | u | x | x | -10%
CN(C)CCCCCCNc1cc(N2CCN(C)CC2)ncn1 | x | x | 0% | x | x | -9%
Cc1ccn2cc(-c3ccc(O)c(O)c3)nc2c1 | x | u | 9.2µM* | 48 | u | 16µM*
COc1ccccc1NC(=O)c1ccc(-c2ccc(Br)cc2)o1 | 1% | -13 | 5.8µM* | 23 | -20% | 7.3µM*
O=C(COC(=O)c1cc(S(=O)(=O)N2CCCCC2)ccc1N1CCOCC1)c1ccc(Cl)cc1 | 2% | -10 | u | 0 | u | u
O=C(COC(=O)C1CC(=O)N(Cc2ccccc2)C1)Nc1ccc(Cl)cc1F (stereo not given) | 0% | -7 | 0% | 22 | -13% | -13%
Cc1cc(C)n(/N=C/c2ccc(C(C)C)cc2)c(=O)c1C#N | 4% | 20 | 8.2µM* | -18 | u | u
COc1ccc(N(C)C(=O)c2cc(S(=O)(=O)N3CCc4ccccc43)cn2C)c(OC)c1 | 6% | x | u | x | x | u
Cc1cnc(CNc2cc(-c3ccoc3)ncn2)cn1 | -13% | x | 4% | x | x | 0%
COc1ccc(OC)c(-n2c(C)cc(C=O)c2C)c1 | 9% | 10 | -17% | 0 | 10% | -4%
O=C1N/C(=C\c2ccc(O)cc2)C(=O)c2ccccc21 | 10% | -3 | 7.1µM* | -4 | 15% | 3.2µM*
O=C(N/N=C/c1cc(Br)cc(Br)c1O)c1cccc(N2CCCC2=O)c1 | 12% | 1 | 1.5µM* | 129 | u | 5.2µM*
COCCNC(=O)c1cccc(OC2CCN(Cc3cccc(SC)c3)CC2)c1 | 3% | 1 | 16µM* | u | u | u
Cc1ccc2nc3n(c(=O)c2c1)-c1ccc(Cl)cc1C(=O)NC3Cc1ccccc1 (stereo not given) | 0% | x | x | x | 25% | x
COc1ccc(S(=O)(=O)n2cnc3cc(C)c(C)cc32)cc1 | 2% | -5 | u | -6 | 13µM* | u
